From PubChem
A selection: hits, their analogues and other compounds. The true share with any hit is near 2.2%.
TROY signal inh: TROY signaling inhibition; Q293 LMP1-TROYcd NF-kB luciferase reporter, 4 h; 360,000 tested, 0.98% active; inhibition, % at 10 µM;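 active means compounds whose plate-normalised and pattern-corrected inhibition of the luciferase reporter signal at the single screening dose is 50% or more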
TWEAK-Fn14 inh: blocks TWEAK-Fn14 interaction in a reporter cell assay. TWEAK-stimulated Fn14 reporter cells, luciferase luminescence, 8 h. inhibition, % at 10 µM. 360,000 tested, 2% active. AID 1159606; in the data active means inhibition above about 50%
HSP90 refold inh: HSP90 refolding inhibition in rabbit reticulocyte lysate. luciferase refolding luminescence, 3 h. inhibition, % at 5.6 µM. 290,000 tested, 0.91% active. AID 1789;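 active means inhibition above the screen-wide mean plus 3 SD, computed separately per campaign, cut at about 16% in these data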;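 further: inhibitors lower the luminescence because luciferase stays unfolded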
LGR2 inh: blocks bursicon-induced cAMP signaling via Drosophila LGR2; inhibition, % at 9.99 µM; 380,000 tested, 0.35% active; HEK293 LGR2, CRE-luciferase, bursicon-stimulated, 4 h;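 active means drop in luminescence signal, shown as inhibition above about 50% in the replicate tests, limit read from the data, passing the limit was not always enough; inconclusive means probably only some replicates passing the limit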;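 further: agonist challenge used bursicon conditioned medium at about half maximal strength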
Hits are given with their value; i = inactive; ? = inconclusive; nt = no result shown.

SMILES | TROY signal inh | TWEAK-Fn14 inh | HSP90 refold inh | LGR2 inh
COc1ccc(-c2cn3c(C)c(C(=O)NC(C)C)sc3n2)cc1 | i | i | i | nt
Cc1ccccc1-c1cn(-c2ccccc2)c(=S)[nH]1 | i | i | i | i
Cc1nc(NC(=O)CN2CCN(c3ccccc3F)CC2)sc1C(=O)N(C)C | i | i | 16.5 | i
CCOC(=O)CCS(=O)(=O)c1nc(-c2ccccc2)cc(C(F)(F)F)n1 | i | 84 | i | nt
Cc1ccc(C2=NS(=O)(=O)N(C)C(C(=O)NCc3cccs3)=C2)cc1 | i | i | i | i
C[C@H]1CN([C@@H](C)CO)C(=O)c2cc(NC(=O)Cc3cn(C)c4ccccc34)ccc2O[C@@H]1CN(C)C(=O)Nc1ccc(F)cc1 | nt | nt | nt | i
CCOc1ccc(C(=O)Nc2nnn(CC)n2)cc1 | i | i | 16.3 | nt
CCOc1ccc(N2C(=O)CSC2=S)cc1 | i | i | i | i
C=CCN(CC=C)c1ncnc2[nH]ncc12 | i | 67.2 | nt | i
CCN(CC(O)CON=C1c2ccccc2-c2ccccc21)S(=O)(=O)c1ccc(Cl)cc1 (stereo not drawn) | i | 63 | i | i
CC(C)c1cn(CC[C@@H]2CC[C@H](NS(=O)(=O)c3ccc(Cl)cc3)[C@H](CO)O2)nn1 | nt | nt | nt | i
O=C(NCC1CC1(Cl)Cl)Nc1ccc(Cl)c(Cl)c1 (stereo not drawn) | 53 | i | i | i
CC(=O)c1cnc2c(-c3ccc(Cl)cc3)cnn2c1C | i | i | i | nt
CCCCC(=O)/C=C/n1c(=S)oc2ccccc21 | i | 95.6 | i | i
COc1ccc(NC(=O)Nc2ccc3c(c2)C(=O)N([C@H](C)CO)C[C@H](C)[C@H](CN(C)C(=O)NC(C)C)O3)cc1 | nt | nt | nt | i
S=C1NCN(CCc2ccccc2)CN1Cc1ccccc1 | i | 96 | i | i
C=CCSc1nsc(NC(=O)Nc2ccc(F)cc2)n1 | i | 52 | i | i
O=C(CSc1nnc(-c2ccncc2)o1)Nc1cc(F)ccc1F | i | i | nt | i
O=C(Nc1cccc(-c2csc(Nc3ccccc3)n2)c1)c1cc([N+](=O)[O-])cc(C(F)(F)F)c1 | i | i | i | i
CCC(=O)N1[C@H](CO)[C@H](c2ccc(-c3ccc(F)cc3)cc2)C12CN(C(C)=O)C2 | nt | nt | nt | i
CCn1c(=O)c2c(cnn2C)c2ccccc21 | i | 58.1 | i | nt
COc1ccc(OC)c(NC(=O)Nc2cccnc2)c1 | i | 52 | i | i
CCOC(=O)Nc1ccc2c(c1)N(C(=O)CCN(CC)CC)c1ccccc1S2=O (stereo not drawn) | 54 | 64 | i | i
Cc1ccc(-c2csc3ncnc(N4CCc5ccccc5C4)c23)cc1 | 58 | 78 | i | i
C[C@@H]1CN([C@H](C)CO)C(=O)c2cccc(NS(=O)(=O)c3cccs3)c2O[C@@H]1CN(C)S(=O)(=O)c1cccs1 | nt | nt | nt | i
SMILES | TROY signal inh | TWEAK-Fn14 inh | HSP90 refold inh | LGR2 inh
Oc1ccccc1N=N/C(=N/Nc1ccccc1O)c1ccccc1 | i | i | nt | nt
CCCCN(CCCNC(=O)c1ccc2c(c1)NC(=O)CN2C)c1ccccc1 | 90 | 108 | nt | 91
N#Cc1cc(-c2ccccc2)nc(Oc2ccc(Cl)cc2)n1 | i | 50 | i | i
COc1ccc(C(=O)NCC(=O)OCC(=O)NCCC2=CCCCC2)cc1 | i | i | i | i
C[C@@H]1CN([C@@H](C)CO)C(=O)c2cc(C3=CCCCC3)cnc2O[C@@H]1CN(C)C(=O)c1ccc2c(c1)OCO2 | nt | nt | nt | i
O=C(Nc1ccccc1)c1cccc(NC(=O)c2ccco2)c1 | i | 101 | nt | i
CCOC(=O)c1c(-c2ccccc2)csc1NC(=O)CSc1nc(N)cc(N)n1 | i | 86 | i | i
O=C1/C(=C\c2ccc(Cl)c(Cl)c2)CN(C(=O)CCN2CCOCC2)C/C1=C/c1ccc(Cl)c(Cl)c1 | 78 | 107 | nt | 91
CCN(CC)CCN1C(=O)/C(=C\c2ccc(Cl)c([N+](=O)[O-])c2)SC1=Nc1ccc(OC)cc1 | 74 | 99 | i | i
C=CCN1C(=O)N(/C=C/C)c2cccc3cccc1c23 | 56.0 | i | i | nt
c1ccc(CCc2ccccc2-c2nc(-c3ccccn3)no2)cc1 | i | i | i | nt
CCc1c2c(nc3ccc(OC(=O)N4CCC(N5CCCCC5)CC4)cc13)-c1cc3c(c(=O)n1C2)COC(=O)[C@]3(O)CC | 57 | i | nt | ?
O=C(O)c1cccc(NC(=O)c2ccc3c(c2)C(=O)N(CC2CCCO2)C3=O)c1 (stereo not drawn) | i | i | 17 | nt
CNC(=O)C[C@@H]1CC[C@@H]2[C@@H](COc3ccc(NC(=O)NC(C)C)cc3C(=O)N2C)O1 | nt | nt | nt | i
COc1ccc(C(=O)c2coc3ccc(OC(C)=O)cc23)cc1 | i | 57 | i | i
c1ccc(C2=NNC(=NC3CC3)SC2)cc1 | i | 63 | i | nt
CC(O)CC(=O)OC[C@]12CC[C@H]3[C@@](C)(CC[C@H]4C(C)(C)CCC[C@]34C)[C@@H]1CC(C1=CC(=O)OC1O)O2 (stereo partly drawn) | 89 | 106 | nt | nt
C[C@H](CO)N1C[C@H](C)[C@H](CN(C)C(=O)Nc2ccccc2)Oc2c(NS(=O)(=O)c3ccc(F)cc3)cccc2C1=O | nt | nt | nt | i
COc1cc2c(c(OC)c1OC)-c1ccc(OC)c(=O)cc1C(N)CC2 (stereo not drawn) | i | 63.6 | nt | i
COc1cccc(CNc2nc3cc(-c4cccc(OC)c4)sc3c(=O)n2C)c1 | i | i | nt | i
Cc1nn(-c2nc3ccccc3[nH]2)c(N)c1-c1ccccc1 | i | 68 | i | nt
CCOC(=O)c1sc(NC(=O)CSc2n[nH]c(-c3ccc(Cl)cc3Cl)n2)c(C#N)c1C | 63 | i | i | nt
Cc1cc(NC(=O)CSc2nc(-c3cccs3)cc(C(F)(F)F)n2)no1 | i | i | i | i
CC(Nc1ccc2c(c1)OCCO2)C(=O)Nc1ccc2c(c1)OCO2 (stereo not drawn) | 50.3 | 59.0 | i | i
CCCOc1ccc(/C=N/Nc2ccccc2[N+](=O)[O-])c(OCCC)c1 | i | 56 | i | i
SMILES | TROY signal inh | TWEAK-Fn14 inh | HSP90 refold inh | LGR2 inh
c1ccc2cc(CCO[C@H]3CCCCO3)ncc2c1 | i | 66 | nt | 55
O=C(CSCC(=O)N1CCCc2ccccc21)Nc1nc(-c2ccccc2)cs1 | i | 52.2 | i | i
CC(C)c1ccc(N=c2c([N+](=O)[O-])nn(-c3ccc4c(c3)OCCO4)n2O)cc1 | i | i | i | i
COc1ccc(-c2coc3c(C(=O)Nc4cc(OC)c(OC)c(OC)c4)cccc23)c(C)c1 | 63.4 | 92.6 | nt | 57.9
CC(=O)c1c(C)[nH]c(C2=NNC(=NC(C)(C)C)SC2)c1C | i | i | i | i
COC(=O)Nc1cc([N+](=O)[O-])ccc1OC | i | i | i | nt
CC12CCC(O)CC1=CCC1C2CCC2(C)c3[nH]ncc3CC12 (stereo not drawn) | 51 | i | nt | i
COc1ccc(C(c2c(NC(=O)c3ccco3)sc(C)c2C)N2CCOCC2)cc1 (stereo not drawn) | 52 | 83 | nt | i
Cc1ccc(NC(=O)Nc2ccc(C(=O)N3CCOCC3)cc2)cc1 | i | i | i | nt
CNC[C@H]1Oc2c(NC(=O)C3CCOCC3)cccc2C(=O)N([C@@H](C)CO)C[C@@H]1C | nt | nt | nt | i
Cc1noc(C)c1S(=O)(=O)Nc1ccc2c(c1)CC(=O)N([C@@H](C)CO)C[C@H](C)[C@H](CN(C)Cc1ccncc1)O2 | nt | nt | nt | i
CC(C)(C)OC(=O)CNC(=O)c1[nH]cnc1C(=O)NCC(=O)OCc1ccccc1 | i | i | i | i
Cc1ccc(CNC(=O)CSc2nc3ccccc3[nH]2)cc1 | i | i | i | i
